The structures appear in SMILES notation. Values joined by “and” are separate entries in the source; they are usually repeats but may differ in a detail not shown here. Equal entries are not always repeated. Results filed as inconclusive are left out. Entries that show only a call come without a potency. Some compounds were tested as several samples or in several runs, with calls that do not always agree. Active and inactive are the calls of the source. Calls come from the whole dose curve; as a rule, active = well fitted cell-killing curve with a large enough effect in the repeat runs; inconclusive = weak or mixed curves; inactive = flat fitted curve, though single readings scatter.
Potency is the fitted concentration of half-maximal effect.

A short description of the experiment: qHTS RealTime-Glo MT Cell Viability Assay in HepG2 cells - 24 hour (AID 1224867). Note: nearly all actives have a fitted effect of over 50% in size. The conditions noted are these: RealTime-Glo luminescence; series mostly up to 76.8 µM; activity change, negative = cytotoxicity: at the top concentration. The text has this:
U.S. Tox21 Program National Center for Advancing Translational Sciences [NCATS] NIH Chemical Genomics Center [NCGC] U.S. Environmental Protection Agency [EPA] National Institutes of Environmental Health Sciences [NIEHS] National Toxicology Program [NTP] U.S. Food and Drug Administration [FDA] Tox21 Assay Overview: Measure of cell viability is critical in the cell-base assay. Analysis of cell viability is necessary for the characterization of cell responses to cytotoxic drugs and environmental stress. A RealTime-Glo MT Cell Viability Assay to monitor cell viability in real time of continues cell culture during 40 hours of compound treatment was used to screen Tox21 10K library compounds in HepG2 cells. The RealTime-Glo MT Cell Viability Assay is a nonlytic, homogeneous, bioluminescent method to measure cell viability in real time using a simple, plate-based method. The assay involves adding NanoLuc luciferase and a cell-permeant prosubstrate to cells in culture. Viable cells reduce the proprietary prosubstrate to generate a substrate for NanoLuc luciferase. This substrate diffuses from cells into the surrounding culture medium, where it is rapidly used by the NanoLuc Enzyme to produce a luminescent signal. The signal correlates with the number of viable cells, making the assay well suited for cytotoxicity studies.
Tox21 Assay Protocol Summary: The mixture of HepG2 cell suspension and reagents were dispensed at 600cells/6 ul/well in 1536-well tissue culture treated black solid bottom plates using a Multidrop dispenser. After the assay plates were incubated at a 37 C/5% CO2 incubator for 5 hours, 23 nL of compounds dissolved in DMSO, positive and negative controls was transferred to the assay plate by a pintool work station. The plates were incubated at 37 C for 40 hours. The luminescence intensity were measured at 0h, 8h, 16h, 24h, 32h and 40h time points using ViewLux plate reader during compound treatment.
(In qHTS, concentration-response curves come from the screen itself.)
With `Nc1ccc2c(O)cc(S(=O)(=O)O)cc2c1`, the Potency result is “inactive”. Regarding `CC(C)=CCO`, the Potency result is “inactive”. Turning to `CC(=O)Oc1ccc(C(c2ccc(OC(C)=O)cc2)c2ccccn2)cc1`, the Potency entry was “inactive”. As for `[Na+]`, the “activity change, negative = cytotoxicity” value is 0.201% (inactive).

In the case of `C1COCCN1`, the Potency entry is “inactive”.

With `CN1CCOCC1`, the Potency entry is “inactive”. The same measure, in the same setting: the entry for `CCCOCCO` is “inactive”.

Consider `COC(=O)c1ccc(C)cc1`, for which the Potency result is “inactive”.

As to `C=C[C@H]1CN2CC[C@H]1C[C@H]2[C@H](O)c1ccnc2ccc(OC)cc12`, the Potency entry is “inactive”. With `CC(=O)O[C@]1(C(C)=O)CC[C@H]2[C@@H]3C=C(C)C4=CC(=O)CC[C@]4(C)[C@H]3CC[C@@]21C`, the “activity change, negative = cytotoxicity” value is -18.9% [at 35.3 µM] (inactive).

As to `C[C@]12CC[C@@H]3c4ccc(O)cc4CC[C@H]3[C@@H]1CC[C@H]2O`, the Potency entry was “inactive”. Regarding `CNC[C@H](O)c1ccc(O)c(O)c1`, the Potency result was “inactive”.

With `COCCOCCOCCO`, the Potency entry is “inactive”. Same read-out and setting: the same measure for `CCCCCCCCCCC(CO)CCCCCCCC` (stereo not given): “inactive”. `c1ccc2c(c1)ccc1ncccc12`: the Potency entry was “inactive”.

In the case of `Cc1ccc(C(C)(C)C)cc1`, the Potency result was “inactive”. As for `CC/C=C\C/C=C\C/C=C\CCCCCCCC(=O)O`, the Potency entry was “inactive”. On to `Oc1ccc(C(c2ccc(O)cc2)C(Cl)(Cl)Cl)cc1`, for which the “activity change, negative = cytotoxicity” value is -4.33% (inactive). `CC1=CC(C)(C)Nc2ccccc21`: the Potency entry was “inactive”.

In the case of `O=C(CCCN1CCC(O)(c2ccc(Cl)cc2)CC1)c1ccc(F)cc1`, the Potency is 49 µM (active) and inactive. Same read-out and setting: the same measure for `C=C[C@@]1(C)CC(=O)[C@]2(O)[C@@]3(C)[C@@H](O)CCC(C)(C)[C@@H]3[C@H](O)[C@H](OC(C)=O)[C@@]2(C)O1`: “inactive”; for `C[N+](C)(C)CCO`: “inactive”. Take `CC(C)(Oc1ccc(Cl)cc1)C(=O)O`: the Potency result is “inactive”. Consider `CC(=O)[C@@]1(O)CC[C@H]2[C@@H]3C[C@H](C)C4=CC(=O)C=C[C@]4(C)[C@@]3(F)[C@@H](O)C[C@@]21C`, for which the Potency entry is “inactive”. Take `CCc1cccc2c3c([nH]c12)C(CC)(CC(=O)O)OCC3` (stereo not given): the Potency result was “inactive”. As for `NC[C@H](O)c1ccc(O)c(O)c1`, the Potency entry was “inactive”. Same read-out and setting: the entry for `CC(C)[C@@H]1CC[C@@H](C)CC1=O` is “inactive”; for `C=CC(=O)OCCCC` it is “inactive”.

Consider `CC(=O)Oc1c(C)c(C)c2c(c1C)CC[C@@](C)(CCC[C@H](C)CCC[C@H](C)CCCC(C)C)O2`, for which the Potency entry is “inactive”. Turning to `CCCCCC=O`, the Potency result was “inactive”.

With `NCCN`, the Potency result was “inactive and 38.9 µM (active)”.

Regarding `CC/C(=C(/CC)c1ccc(O)cc1)c1ccc(O)cc1`, the Potency entry is “inactive”. Regarding `c1ccc2ncccc2c1`, the Potency result is “inactive”. `Clc1ccc(Sc2cc(Cl)c(Cl)cc2Cl)cc1`: the Potency result was “inactive”.

With `C[C@]12C=CC(=O)C=C1CC[C@H]1[C@@H]3C[C@@H](O)[C@](O)(C(=O)CO)[C@@]3(C)C[C@H](O)[C@@]12F`, the Potency result was “inactive”. The same measure, in the same setting: the entry for `Brc1nc2ccccc2s1` is “inactive”.

Regarding `CC(C)[N+](C)(CCOC(=O)C1c2ccccc2Oc2ccccc21)C(C)C`, the Potency result was “inactive”. As for `OC[C@@H](O)[C@@H](O[C@@H]1O[C@H](CO)[C@H](O)[C@H](O)[C@H]1O)[C@H](O)[C@@H](O)CO`, the Potency entry is “inactive”. Still for that read-out and setting: the entry for `COC(=O)C(C)Oc1ccc(Oc2ncc(C(F)(F)F)cc2Cl)cc1` (stereo not given) is “inactive”. For the molecule `NCCOCCO`, the Potency entry was “inactive”.

The values above are taken from PubChem BioAssay (Tox21).
